Source: ChEMBL document CHEMBL4513216, “Probing the Open Global Health Chemical Diversity Library for Multistage-Active Starting Points for Next-Generation Antimalarials” (ACS Infect Dis, 2020)
About 2,700 (4%) of roughly 68,000 compounds showed an effect of 50% or more. Only a selection was taken, and strong results are over-represented in it overall.

System: Plasmodium berghei
Assay: Screen against P. berghei liver stage (PbLuc), transformed with Luciferase, at 2uM
Assay type: functional, HepG2
Settings: tested at 2 uM

Row | Compound | INHIBITION [%]
1 | Cn1cc(CN2CCCN(C(=O)c3ccc4ccccc4n3)CC2)cn1 | 30.05
2 | CS(=O)(=O)CCN1CC(c2ccccc2)(c2ccccc2)CCC1=O | 19.12
3 | Cc1ccc(CN2CCC3(CC2)CC(c2cccnc2)CO3)s1 (configuration not stated) | 23.79
4 | Cc1ccc(C2c3c(n[nH]c3C)N=C3COC(=O)C32)cc1C (configuration not stated) | 28.23
5 | CC(=O)N1CCC2(CCN(S(=O)(=O)c3ccccc3)CC2)C1 | 11.18
6 | CN(Cc1ccccn1)C(=O)C(c1ccccc1)N1CCSCC1 (configuration not stated) | 19.48
7 | Cc1noc([C@@H]2C[C@H]3OCC[C@H]3N(Cc3ccoc3)C2)n1 | 51.26
8 | C=C(C)Cn1nc(C)c(CN2CCN(C3CCCCC3)C(=O)C2)c1C | -17.01
9 | Cc1cccc(NC(=O)c2[nH]nc(C(C)C)c2Br)n1 | 80.46
10 | CN(C)CCNC(=O)[C@H]1C[C@H]2CN(C(=O)NC3CCCC3)C[C@@H]1O2 | 43.87
11 | Cc1nc(CCNC(=O)NC2CCCc3c2cnn3CCO)cs1 (configuration not stated) | -47.76
12 | CCc1nsc(N2CCN(C(=O)COc3ccccc3)CC2)n1 | 61.82
13 | CC(C)NC(=O)NCCCc1cccc(F)c1 | 78.96
14 | O=C1CC2(CCN(Cc3cccnc3)C2)CN1c1cccc(F)c1 (configuration not stated) | 38.49
15 | Cc1ccccc1[C@@H]1CN(Cc2nc3ncccn3n2)C[C@H]1C(=O)O | -18.59
16 | O=C(NCc1ccco1)C1CCCN1Cc1nc(-c2ccco2)no1 (configuration not stated) | -43.47
17 | O=C(C(c1ccc(F)cc1)N1CCCCC1)N1CCn2cncc2C1 (configuration not stated) | 50.59
18 | CC(C)(C)c1csc(CNC(=O)C2NCCc3[nH]cnc32)n1 (configuration not stated) | 12.08
19 | CC(C)c1nn(C)c(N(C)C)c1CNCc1cccc(CN(C)C)c1 | -36.7
20 | CC(C)N(C)Cc1cnc2n1CCN(S(=O)(=O)c1ccccc1)C2 | 29.3
21 | Cc1cccc(Cc2cc(C)nc(C3CCCNC3)c2)c1 (configuration not stated) | -27.54
22 | CNC(=O)C(C)(C)N1CCC[C@H]1C(=O)NC1CC1 | 24.91
23 | COc1cccc(NC(=O)N(CCC(F)(F)F)C[C@H](O)CO)c1 | 50.6

Row | Compound | INHIBITION [%]
24 | Cc1ccc(NC(=O)Cn2ccc3c(=O)n(C)ccc32)cc1F | 41.86
25 | COCC(O)CN(C)c1cc(C(F)(F)F)nc(-c2cccnc2)n1 (configuration not stated) | -2.47
26 | CN(C)CCN1C[C@@H]2CN(S(=O)(=O)c3ccccc3)C[C@@H]2C1=O | 19.16
27 | CC(C)N(C)S(=O)(=O)N1CCCC1C(=O)N1CCSCC1 (configuration not stated) | -36.67
28 | O=C(O)c1nnn(-c2ccc(OC(F)(F)F)cc2)c1-c1ccncc1 | 3.22
29 | CCn1ccc2cc(NC(=O)CC3CCCO3)ccc21 (configuration not stated) | -73.93
30 | Cc1ccc(C)c(OCc2cc(C(=O)N(C)Cc3nonc3C)no2)c1 | 50.86
31 | COc1cccc(OCC(=O)NS(=O)(=O)c2ccc(C)s2)c1 | 51.21
32 | CC(C)n1ccnc1CN1CCOC(C)(C(=O)N2CCOCC2)C1 (configuration not stated) | 13.58
33 | CC(Cn1cccn1)n1cnc2ccc(F)cc2c1=O (configuration not stated) | 32.71
34 | COc1ccc(N(C)C(=O)C2CN(C)CCO2)cc1F (configuration not stated) | 71.05
35 | COCC[C@]1(O)CCN(S(=O)(=O)c2ccc(C)cc2OC)C[C@H]1C | 69.67
36 | CC1=C(C(=O)NCCc2n[nH]c3c2CCCC3)C(C)NC(=O)N1 (configuration not stated) | -18.23
37 | O=c1ccc2c(n1Cc1cccnc1)CCN(Cc1ccoc1)CC2 | 0.13
38 | CC(O)CN1CCC(CN(C)Cc2ccc(C#N)cc2)CC1 (configuration not stated) | -3.99
39 | O=C1C(Sc2nnnn2C2CC2)CCN1c1ccccc1F (configuration not stated) | 21.82
40 | O=C(c1ccnnc1)N1C[C@@H](OCC2CCOCC2)[C@H]2OCCC[C@H]21 | 3.35
41 | c1cnc(N2CC3(CCN(C4CCOCC4)CC3)c3ccccc32)nc1 | -23.45
42 | Cc1ccc(-c2nc(CN3CCN(C(=O)C4CC4)CC3)cs2)o1 | -21.93
43 | Cc1ccc(CN2CCn3c(CN(C)C(C)C)cnc3C2)s1 | 18.2
44 | CC(C)(C)n1ncc2c1NC(=O)CC2c1cccc(F)c1 (configuration not stated) | -10.58
45 | COc1cc(CCC(=O)NC(C)(C)C)ccc1OCC(F)(F)F | -1.02
46 | Cc1nc2cc(=O)[nH]n2c(C)c1CNC(=O)c1cnn(C(C)(C)C)c1 | -46.8

Row | Compound | INHIBITION [%]
47 | Cc1ccc(NC(=O)c2ccc(=O)n(CC(=O)NC3CCCC3)n2)cc1 | 50.2
48 | Cc1oc(-c2ccco2)nc1CN1CCCC(Cn2cncn2)C1 (configuration not stated) | 43.7
49 | Cc1cn(CC(=O)NC2CCC3(CC2)OCCO3)c2ccccc12 | 70.17
50 | Cc1cccc(CN2CCC3(CC2)CN(c2cnn(C)c2)C(=O)CO3)n1 | -29.81
51 | NC1CCc2c(ccc(=O)n2Cc2ccncc2)C1 (configuration not stated) | 55.11
52 | Cc1cc(CN2CCc3nn(C)c(=O)cc3C2)no1 | 22.34
53 | O=C1N(Cc2ccc(F)c(F)c2)CCCC12CCN(C1CCCC1)C2 (configuration not stated) | 23.18
54 | NC(=O)N1CCCC(c2nc(-c3cccnn3)no2)C1 (configuration not stated) | 19.39
55 | C[C@H](c1ccc(F)cc1)n1c(C2CCC2)n[nH]c1=O | 38.67
56 | CCc1ccc(CN(C)c2cc(COC)nc3ccnn23)cc1 | 14.96
57 | O=S1(=O)COCCN1Cc1ccc(Cl)c(Cl)c1 | -31.95
58 | CC(C)(C)C(=O)N1C[C@H](c2ccsc2)[C@H]2CN(C3CCCCC3)CC[C@H]21 | 25.41
59 | O=C(O)CN1CCC(F)(F)C2(CCN(c3ccccc3)C2)C1 (configuration not stated) | -21.78
60 | Cc1nn(C)c(N2CCOCC2)c1CNCc1ccoc1C | 10.4
61 | CC(C)CC(C)NCCCN1CCCN(C)CC1 (configuration not stated) | 19.13
62 | CN(Cc1nnc2n1CCC2)C(=O)c1ccc2c(c1)CCO2 | 29.42
63 | Cc1ccc(CN2CCc3ncnc(-c4ccc(F)cc4)c3CC2)o1 | -23.71
64 | CCOCc1nc2c(c(N3CCCn4nc(C)cc4C3)n1)CCNCC2 | -31.55
65 | CCC(CC)n1nc(C)cc1NC(=O)CC1CCOCC1 | -28.5
66 | O=C(C1CNCCO1)N1CCCC(c2ccccc2)(c2ccccc2)C1 (configuration not stated) | 42.2
67 | COc1cc(S(=O)(=O)N2CCc3ccc(Cl)cc32)cc(C(=O)O)c1OC | 6.3
